In ChEMBL document CHEMBL4513146, “CO-ADD screening of Karazin Kharkiv National University (Ukraine) compounds”:
Entries with a potency or affinity are not part of this list.

The compounds below were run on Staphylococcus aureus. Conditions: Concentration 32 ug.mL-1;; ASSAY_TEST Inhibition of Bacterial Growth; detection method Absorption (OD600); MEDIA CAMHB; plate type 384well; NBS; CORNING #3640; time 18 hr.
Compound `COc1cccc(-n2ccn3c(SCC(=O)Nc4cccc(F)c4)nnc3c2=O)c1` has an Inhibition of -6.79%. `COc1cccc(Sc2nc3ccccc3n3c(=O)n(CC(=O)Nc4ccc(Cl)cc4)nc23)c1` showed an Inhibition of 1.75%. For `COc1ccc(-c2cc3c4nn(CC(=O)Nc5ccc(C)cc5C)c(=O)n4ccn3n2)cc1`, the Inhibition was 1.83%. With `CCOc1ccc(-n2ccn3c(SCC(=O)Nc4cc(Cl)ccc4OC)nnc3c2=O)cc1` the Inhibition was 6.02%. `CCCCc1ccc(NC(=O)Cn2c(=O)c3nnc(CCC)n3c3ccccc32)cc1` gave an Inhibition of 2.94%. Compound `CCOC(=O)c1ccc(NC(=O)CSc2nnc3c4cc(-c5ccc(OC)cc5)nn4ccn23)cc1` has an Inhibition of 10.14%. In the case of `Cc1nnc2c(=O)n(CC(=O)Nc3cccc(Cl)c3)c3ccccc3n12`, the Inhibition is reported as 13.08%. With `Cc1cccc(N(Cc2cccc(F)c2)S(=O)(=O)c2cccn3c(C)nnc23)c1` the Inhibition was 20.9%. With `Cc1nc(-c2ccccn2)cc2nn(CC(=O)Nc3ccccc3C(F)(F)F)c(=O)n12` the Inhibition was 2.98%. For `CCCCOc1ccc(-c2cc3c4nnc(SCC(=O)Nc5cc(F)ccc5C)n4ccn3n2)cc1`, the Inhibition was -12.48%. With `COc1cccc(NC(=O)Cn2nc3c(N4CCCC4)nccn3c2=O)c1` the Inhibition was -2.28%. In the case of `CCc1ccccc1NC(=O)Cn1nc2c(Sc3ccc(C)cc3C)nccn2c1=O`, the Inhibition is reported as 1.94%. `CCc1ccc(N(Cc2ccccc2F)S(=O)(=O)c2cccn3c(C)nnc23)cc1` showed an Inhibition of 15.67%. With `O=c1c2sccc2n2c(=O)n(Cc3ccccc3F)nc2n1Cc1cccs1` the Inhibition was -3.2%. Work on `Cc1oc(-c2ccccc2)nc1CSc1nc2ccccc2n2c(C(C)C)nnc12` yielded an Inhibition of -2.26%. With `Cc1cc(C)cc(NC(=O)Cn2nc3c(Sc4cccc(C)c4)nc4ccccc4n3c2=O)c1` the Inhibition was 1.17%. Compound `Cc1cc(Br)ccc1NC(=O)Cn1nc2c(Sc3cccc(F)c3)nccn2c1=O` has an Inhibition of 10.13%. In the case of `Cc1ccccc1CN(c1ccc(C(C)C)cc1)S(=O)(=O)c1cccn2c(C)nnc12`, the Inhibition is reported as 9.54%. In the case of `Cc1cccc(C)c1NC(=O)Cn1nc2c(N3CCSCC3)nc3ccccc3n2c1=O`, the Inhibition is reported as -9.27%. With `O=C(Cn1nc2c(=O)n(-c3ccc(Br)cc3)ccn2c1=O)Nc1ccc(F)cc1F` the Inhibition was 3.27%. Work on `COc1ccc(NC(=O)Cn2nc3c(Sc4ccccc4)nccn3c2=O)c(OC)c1` yielded an Inhibition of -11.13%. With `Cc1cc2nn(CC(=O)NC3CCCCC3)c(=O)n2c(Nc2ccc(F)c(C)c2)n1` the Inhibition was 11.08%. With `COc1ccc(C)cc1NC(=O)Cn1nc2cc(C)nc(Nc3ccc(F)cc3)n2c1=O` the Inhibition was -14.69%. `CCCN(C)c1nccn2c(=O)n(CC(=O)Nc3ccc(C#N)cc3)nc12` gave an Inhibition of 14.04%. `CCc1nnc2c(SCC(=O)Nc3c(C)cc(C)cc3C)nc3ccccc3n12` showed an Inhibition of 7.54%. Compound `COc1cccc(Oc2nccn3c(=O)n(CC(=O)Nc4cc(C)c(Cl)cc4OC)nc23)c1` has an Inhibition of -12.26%. With `O=S(=O)(c1cccn2cnnc12)N(Cc1ccc(F)cc1)c1ccc(F)c(F)c1` the Inhibition was 8.71%. With `COc1ccc(CNC(=O)Cn2nc3c(Oc4cccc(C)c4C)nccn3c2=O)cc1` the Inhibition was -12.87%. `Cc1cc2nn(CC(=O)Nc3ccc(F)c(F)c3)c(=O)n2c(Nc2ccc(F)c(C)c2)n1` showed an Inhibition of 9.7%. With `Cc1nnc2ccc(S(=O)(=O)N(Cc3ccccc3F)c3ccc(Cl)cc3)cn12` the Inhibition was -12.68%. `COc1ccc(NC(=O)Cn2nc3c(Oc4cccc(F)c4)nccn3c2=O)cc1` showed an Inhibition of -3.6%. Compound `Cc1ccc(-n2ccn3c(SCC(=O)Nc4ccc5c(c4)OCCO5)nnc3c2=O)cc1C` has an Inhibition of 6.11%. `CCc1nnc2c(SCC(=O)Nc3cccc(C(C)=O)c3)nc3ccccc3n12` gave an Inhibition of 2.41%. Work on `Cc1oc(-c2cccc(Cl)c2)nc1CSc1nc2ccccc2n2c(C(C)C)nnc12` yielded an Inhibition of 3.52%. With `O=C(Cn1nc2ccc(Sc3cccc(F)c3)nn2c1=O)Nc1ccc(Cl)cc1` the Inhibition was 7.1%. In the case of `O=c1c2sccc2n2c(=O)n(Cc3ccccc3Cl)nc2n1Cc1cccs1`, the Inhibition is reported as -1.31%. With `N#CCSc1nnc2c(=O)n(-c3ccccc3)ccn12` the Inhibition was 13.33%. `Cn1c(=O)c2sccc2n2c(=O)n(CCOc3ccccc3)nc12` showed an Inhibition of -2.74%. `O=C(CSc1nnc2c(=O)n(-c3ccc(F)c(F)c3)ccn12)c1c[nH]c2ccccc12` gave an Inhibition of 13.28%.
